Source: PubChem BioAssay AID1159580 (chemical genetic matrix, 2015)
In all, about 5,500 compounds went through this assay and about 2,000 (36%) were called active. Roughly 18% stayed inconclusive and do not appear here. No stated cut-off is given here; in the data, active means normalized growth mostly below about 0.91 (no sharp cut-off); inconclusive means no clear call, values can overlap the other calls; inactive means mostly above about 0.92. The list shows a part of the results.

Assay: chemical genetic growth profiling, strain panel (AID 1159580);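 further: tested at 20 µM; growth read once vehicle control cultures reached saturation at 30 °C; 1 = growth at the plate median or of vehicle wells; lower values mean less growth of the strain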
Conditions: S. cerevisiae deletion strains, growth OD
[1] = locus YAL013W, strain DEP1, active compounds read low
[2] = locus YDR150W, strain NUM1, active compounds read low
[3] = locus YGR078C, strain PAC10, active compounds read low
[4] = locus YJR075W, strain HOC1, active compounds read low
[5] = locus YNL128W, strain TEP1, active compounds read low
[6] = locus YNL153C, strain GIM3, active compounds read low
[7] = locus YPL055C, strain LGE1, active compounds read low
[8] = locus YPL241C, strain CIN2, active compounds read low
[9] = locus YAL040C, strain CLN3, active compounds read low
[10] = locus YCL061C, strain MRC1 (second series), active compounds read low
[11] = locus YDR363W, strain ESC2, active compounds read low
[12] = locus YER002W, strain NOP16, active compounds read low
[13] = locus YGR229C, strain SMI1, active compounds read low
[14] = locus YMR307W, strain GAS1, active compounds read low
[15] = locus YNL175C, strain NOP13, active compounds read low
[16] = locus YNL197C, strain WHI3, active compounds read low
[17] = locus YNL224C, strain SQS1, active compounds read low
[18] = locus YOR083W, strain WHI5 (second series), active compounds read low

Measured: normalized growth

N#Cc1csc([N+](=O)[O-])c1
inactive: [1] 0.944 | locus YCL061C, strain MRC1, active compounds read low 0.937 | [2] 0.885 | locus YHR087W, strain rtc3, active compounds read low 0.917 | locus YJR043C, strain POL32, active compounds read low 0.929 | locus YLR058C, strain SHM2 (second series), active compounds read low 0.951 | [5] 0.942 | locus YNL322C, strain KRE1, active compounds read low 1.01 | [7] 0.872
active: locus YBR229C, strain ROT2, active compounds read low 0.908 | locus YDL101C, strain DUN1, active compounds read low 0.817 | locus YDL134C, strain PPH21, active compounds read low 0.892 | locus YEL061C, strain CIN8, active compounds read low 0.797 | [3] 0.86 | locus YHR030C, strain SLT2, active compounds read low 0.363 | [4] 0.86 | locus YKL190W, strain CNB1, active compounds read low 0.923 | locus YLR039C, strain RIC1, active compounds read low 0.687 | locus YLR085C, strain ARP6, active compounds read low 0.456 | locus YLR262C, strain YPT6, active compounds read low 0.795 | locus YML094W, strain GIM5, active compounds read low 0.809 | locus YMR219W, strain ESC1, active compounds read low 0.941 | [6] 0.901 | locus YNL298W, strain CLA4 (second series), active compounds read low 0.823 | locus YNR030W, strain Alg12, active compounds read low 0.834 | locus YOL006C, strain TOP1, active compounds read low 0.369 | [8] 0.744 | locus YPR135W, strain CTF4, active compounds read low 0.46

N#Cc1cc2nc(O)c(O)nc2cc1[N+](=O)[O-]
inactive: [1] 0.985 | [9] 0.989 | [10] 0.998 | [2] 0.993 | [11] 1.01 | [12] 1.01 | [3] 0.979 | [13] 1.02 | [4] 1 | [14] 0.991 | [6] 0.984 | [15] 0.995 | [16] 0.997 | [17] 0.979 | [18] 0.994 | [8] 1

NC(=O)C(=O)O
inactive: [1] 1.01 | [9] 1 | [10] 1 | [2] 1 | [11] 1.02 | [12] 0.999 | [3] 0.994 | [14] 1 | [15] 1.01 | [16] 1 | [17] 1.01 | [18] 1.02 | [7] 1.01 | [8] 0.997

CC(N)=O
inactive: [9] 0.973 | [12] 0.992 | [3] 1 | [13] 1.01 | [4] 0.991 | [5] 0.997 | [15] 0.992 | [16] 1 | [17] 1.04 | [18] 1 | [8] 0.975
